Screening results deposited in PubChem by National Center for Advancing Translational Sciences (NCATS).
This is one part of a sample in which hits are shown more often than they occur.
Lamin A splicing: modulators of lamin A splicing. AID 1487. actives 0.01% (n = 200,000). Potency, µM (titrated, usually from 46.1 µM), usual class: inhibitors. HeLa LMNA splicing GFP/RFP minigene ratio, 48 h; active = well fitted inhibition curve with a large enough effect in the signal ratio, with a control signal flat, not every such curve was filed as active; inconclusive = small, poorly fitted or top-dose-only effect, or effect the other way, or a change in a side signal; the % refers to the signal ratio
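S3 HeLa stable clones carrying a lamin A-EGFP splicing minigene plus DsRed2 were seeded at 600 cells/well in Opti-MEM with 2% FBS, pin-dosed and incubated 48 h at 37°C. Acumen cytometry (488 nm) gave the GFP/RFP total-intensity ratio.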
IMPase inh: cell-permeable inhibitors of inositol monophosphatase (IMPase); P97697; inhibition (IP1 accumulation), % at 46.1 µM; 120,000 tested, under 10 active; CHO-M1 cells, IP1 accumulation, HTRF TR-FRET ratio; active = well fitted curve in the direction sought with a large enough effect in the signal ratio, not every such curve was filed as active; inconclusive = small, poorly fitted or top-dose-only effect, or a change in a side signal; inactive = no such curve, though single readings can be large or run the other way; the % refers to the signal ratio;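 also: cells stimulated with carbachol in lithium chloride buffer; higher means more IMPase inhibition seen as more IP1 and lower FRET ratio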
Target sequence (P97697 whole entry, looked up): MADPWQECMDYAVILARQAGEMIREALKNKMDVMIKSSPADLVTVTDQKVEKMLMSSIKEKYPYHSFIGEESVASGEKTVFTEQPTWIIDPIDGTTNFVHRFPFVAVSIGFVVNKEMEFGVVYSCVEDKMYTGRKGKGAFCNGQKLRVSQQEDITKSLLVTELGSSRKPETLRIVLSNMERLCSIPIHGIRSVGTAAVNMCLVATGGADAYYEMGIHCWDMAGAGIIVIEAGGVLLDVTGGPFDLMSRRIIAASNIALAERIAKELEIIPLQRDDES
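Elevated IP1 in lysates lowers TR-FRET signal (665/620 ratio and 620 channel reported). Cells were CHO-M1, given carbachol (50 uM as added) plus 50mM LiCl, pH 7.4, 30 min, 37C; compounds titrated up to 46 uM; AC50 by Hill equation.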
PNC inhibitor: perinucleolar compartment assembly inhibition; PC3M PTB-GFP, PNC prevalence imaging, 16 h; stronger effect = lower value; activity change (PNC), negative = inhibition, % at 10 µM; actives 3.1% (n = 140,000);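 active = readout at or below -70, meaning at least 70% loss of cells showing the perinucleolar compartment, a nuclear body marking cancer cells; inconclusive = readout between -30 and a set limit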
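PC3M cells stably expressing PTB-GFP, 750–1000 cells/well, treated 16 h at 37 °C with compound (23 nl of library stock), in duplicate. After paraformaldehyde fixation and Hoechst stain, imaged at 20x; PNC prevalence scored by image analysis.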
Of the large screens only hits and unclear results are named; the others gave an inactive call.

Cc1nc(-c2cccc(Br)c2)ccc1C(=O)O	none (no result: IMPase inh, PNC inhibitor)
CCOc1ccc(NC(=O)CCS(=O)(=O)c2ccc(Br)cc2)cc1	none (no result: IMPase inh, PNC inhibitor)
CC(C)NC(=O)C1CCC(Cn2c(=O)c3sccc3n(CC(=O)NCc3ccccc3)c2=O)CC1 (stereo not given)	none (no result: IMPase inh, PNC inhibitor)
Cc1cc(Cl)ccc1OCCCC(=O)N1CCCc2ccccc21	Lamin A splicing inconclusive, PNC inhibitor -93.7
Clc1ccc(OCc2nc(-c3ccc(Br)o3)no2)cc1	none
CCCn1cc(S(=O)(=O)c2ccccc2)c(=O)c2cc(F)c(N3CCCC(C)C3)cc21 (stereo not given)	none (no result: IMPase inh, PNC inhibitor)
COC(=O)C1CCN(Cc2ccc(C)cc2)CC1	none
Cc1ccc(C(=O)Nc2ccc(NC(=O)c3cccs3)cc2)cc1C	none (no result: Lamin A splicing, PNC inhibitor)
COCCOC(=O)C1=C(N)Oc2c(oc(CO)cc2=O)C1c1c(F)cccc1Cl (stereo not given)	none
Cc1cc(C)nc(N/N=C/C=C/c2ccccc2)n1	PNC inhibitor -104.0 (no result: IMPase inh)
O=C(NNC(=O)c1ccccc1Br)c1ccc(Cl)cc1	none
CCC(=O)N1CCc2cc(S(=O)(=O)NCCCN3CCN(Cc4ccccc4)CC3)ccc21	IMPase inh inconclusive
CCOC(=O)c1cc(-c2ccc(F)cc2)n(CC(=O)NCc2ccc(OC)cc2)c1C	none (no result: IMPase inh, PNC inhibitor)
C/C(=N\NC(=S)NCc1ccccc1)c1ccc2ccccc2c1	Lamin A splicing inconclusive, PNC inhibitor -99 (no result: IMPase inh)
Cc1ccccc1-n1c(C)nnc1SCC(=O)NNC(=O)c1ccccc1	PNC inhibitor inconclusive
COC(=O)c1cccc(Nc2c(-c3cc(Br)ccc3O)nc3nc[nH]n23)c1	none (no result: IMPase inh, PNC inhibitor)
Cc1cc(Nc2ccccc2)n(-c2ccc(C(=O)O)cc2)n1	none (no result: IMPase inh, PNC inhibitor)
COc1cccc(-c2nc(CS(=O)CC(=O)NCc3ccccc3)c(C)o2)c1 (stereo not given)	PNC inhibitor inconclusive
Cc1ccc(-c2nn(CC(=O)NCc3ccco3)c(=O)c3ccccc23)cc1	PNC inhibitor -111
O=C(Nc1nnc(SCC(=O)N2CCOCC2)s1)c1ccccc1	Lamin A splicing inconclusive, PNC inhibitor -89.3 (no result: IMPase inh)
CCOc1ccccc1NC(=O)COC(=O)CNS(=O)(=O)c1ccc(C)cc1	PNC inhibitor -116 (no result: IMPase inh)
O=C(Cn1cnc2sc(-c3ccccc3)cc2c1=O)NCc1ccccc1	none
CCNC(=S)N1CCc2ccccc2C1	none (no result: IMPase inh, PNC inhibitor)
Cc1ccccc1NS(=O)(=O)c1ccc(F)cc1	PNC inhibitor -97
O=C(N/N=C/c1cccs1)c1cc(-c2ccncc2)nc2ccccc12	Lamin A splicing inconclusive, PNC inhibitor -109 (no result: IMPase inh)
COc1ccc(Cn2ccc3nc(C)c(C(=O)Nc4ccc(OC)cc4)cc3c2=O)cc1	none (no result: IMPase inh, PNC inhibitor)
CCOC(=O)N1CCN(c2c(F)cc3[nH]c(=S)[nH]c3c2Br)CC1	Lamin A splicing inconclusive
COc1cccc2cc(C(C)OC(=O)Nc3ccc(C)cc3)oc12 (stereo not given)	none (no result: IMPase inh, PNC inhibitor)
Cc1ccc(Cn2c(=O)c3c(nc4n3CCN4c3cc(C)cc(C)c3)n(C)c2=O)cc1	none (no result: IMPase inh, PNC inhibitor)
Cc1ccc(-n2c(=O)c3sccc3n(Cc3cc(=O)n4ccccc4n3)c2=O)cc1F	none
CCOC(=O)c1ccccc1NC(=O)c1ccccc1SC	Lamin A splicing inconclusive, PNC inhibitor -80
Cc1ccc2[nH]c(CSc3nnc(NC(=O)COc4ccccc4Cl)s3)cc(=O)c2c1	none (no result: IMPase inh, PNC inhibitor)
O=C(/C=N/O)Nc1cccnc1	PNC inhibitor -100.0
Cc1nc2ncnn2c(C)c1CCC(=O)Nc1ccc(S(=O)(=O)N2CCCCCC2)cc1	PNC inhibitor -93.8
CC1=NN(c2ccccc2)C(=O)/C1=C\c1c(C)[nH]n(-c2ccccc2)c1=O	none
CC(C)C1Oc2ccccc2N(CC(=O)N(Cc2ccccn2)C2CC2)C1=O (stereo not given)	PNC inhibitor -100
CC(=O)Nc1nc(-c2ccccc2)ns1	PNC inhibitor -100.0
Cc1nnc(SCC(=O)N2CCOCC2)s1	PNC inhibitor inconclusive
CCOc1ccccc1NC(=O)COC(=O)CN(C)S(=O)(=O)c1ccc(C)cc1	none (no result: IMPase inh)
Cc1ccc(CN2C(=O)c3ccccc3Sc3ccc(C(=O)N4CCOCC4)cc32)cc1	none (no result: IMPase inh, PNC inhibitor)
CCN(CC)c1ccc(CC(=O)NC(C)Cc2ccccc2)cc1 (stereo not given)	PNC inhibitor -106
Cc1ccc(NC(=O)/C=C/c2ccc([N+](=O)[O-])s2)cc1	Lamin A splicing inconclusive (no result: IMPase inh)
COc1ccccc1NC(=O)CN1CCN(Cc2ccccc2)CC1	PNC inhibitor -87
CCN(C(=O)C1CCN(S(=O)(=O)c2ccc3c(c2)CCCN3C(C)=O)CC1)c1cccc(C)c1	none (no result: IMPase inh, PNC inhibitor)
N#C/C(=C/c1ccc(N2CCOCC2)o1)C(=O)NC1CCCCC1	none (no result: IMPase inh, PNC inhibitor)
COC(=O)c1ccccc1S(=O)(=O)N(Cc1cc2ccc(OC)cc2[nH]c1=O)CC1CCCO1 (stereo not given)	PNC inhibitor -98
CCC(=O)O[C@@]1(C(=O)CCl)[C@@H](C)C[C@@H]2[C@H]3CCC4=CC(=O)C=C[C@@]4(C)[C@]3(F)[C@@H](O)C[C@@]21C	Lamin A splicing inconclusive (no result: PNC inhibitor)
COc1ccc(-c2noc(-c3cc4ccccc4oc3=O)n2)cc1	none
COc1ccc(N2CCN(Cc3nc4c(c(=O)[nH]c(=O)n4C)n3CC(C)=O)CC2)cc1	PNC inhibitor -90
CCSc1nnc(NC(=O)c2c(-c3ccccc3Cl)noc2C)s1	none
Cc1nc2sc3c(c2c(=O)o1)CCCC3	IMPase inh inconclusive
COCC(=O)N1CCCc2ccccc21	none
Brc1ccc(-c2noc(COc3ccc4c(c3)CCC4)n2)o1	PNC inhibitor -80.3
COc1ccc(-c2cn3cccnc3n2)cc1NC(=O)c1c(F)cccc1F	none (no result: IMPase inh, PNC inhibitor)
CCc1cccc(NC(=O)CCS(=O)(=O)c2ccc(C)cc2)c1	none (no result: IMPase inh, PNC inhibitor)
N#C/C(=C/c1ccc(N2CCCCC2)o1)C(=O)Nc1ccc(Cl)cc1	Lamin A splicing inconclusive, PNC inhibitor -123
COc1ccc(N2CCN(C(=O)CS(=O)(=O)c3cccc4nsnc34)CC2)cc1	none (no result: IMPase inh, PNC inhibitor)
O=C(COC(=O)c1cccc(S(=O)(=O)NCc2ccccc2)c1)NCC1CCCO1 (stereo not given)	none (no result: IMPase inh, PNC inhibitor)
COc1cc(NC(=O)c2ccccc2Cl)c(OC)cc1NC(=O)CN1CCOCC1	PNC inhibitor -90
Cc1cccc(-c2nn3c(=O)cc(CN4CCN(S(=O)(=O)c5ccc(Cl)cc5)CC4)nc3s2)c1	none (no result: IMPase inh, PNC inhibitor)
O=C(C1CCCN(S(=O)(=O)c2cnc[nH]2)C1)N1CC(=O)N(CCc2ccccc2)C(=O)C1 (stereo not given)	PNC inhibitor -119.3
Nc1cc(C(F)(F)F)ccc1C(=O)O	none
COc1ccccc1NC(=O)COC(=O)c1ccccc1OCC(=O)Nc1ccc(SC(F)F)cc1	none (no result: IMPase inh)
Cc1ccc(S(=O)(=O)NC2=C(N3CCN(c4ccccc4F)CC3)C(=O)c3ccccc3C2=O)cc1	none
Cn1c(=O)c2[nH]c(Nc3ccccc3)nc2n(C)c1=O	Lamin A splicing inconclusive, PNC inhibitor -100
CC(=O)C1=C(O)CC(c2ccccc2)CC1=NCCc1c(C)[nH]c2ccccc12 (stereo not given)	none (no result: IMPase inh)
COc1ccccc1NC(=O)CNS(=O)(=O)c1ccccc1	none
O=C(NCc1ccc2c(c1)OCO2)c1ccc(CS(=O)(=O)c2cccc(C(F)(F)F)c2)o1	Lamin A splicing inconclusive
COC(=O)[C@H]1[C@@H](C)N(Cc2ccccc2)C(=O)N[C@H]1c1ccccc1	none (no result: IMPase inh, PNC inhibitor)
Cc1cccc2cc(CN(Cc3ccco3)C(c3nnnn3CCc3ccccc3)C(C)C)c(=O)[nH]c12 (stereo not given)	Lamin A splicing inconclusive, PNC inhibitor -99
COc1ccc(Nc2nnc(-c3ccc(C)c(S(=O)(=O)N4CCN(C)CC4)c3)c3ccccc23)cc1	none (no result: Lamin A splicing, PNC inhibitor)
O=C(N/N=C/c1cccnc1)c1[nH]ncc1Br	none (no result: IMPase inh, PNC inhibitor)
COc1cc2c(C(=O)NCc3ccc(C)o3)cn(CC(C)C)c(=O)c2cc1OC	PNC inhibitor -108
